# In the supplement of paper PMC9334596:
# Several values for one entry are separate records, joined by “and”; a condition that tells them apart may be missing. Identical values can stand only once. Over roughly 5,300 compounds, “PER2::LUC luminescence relative to vehicle control” has its median near 0.96; the highest 2% begin near 1.3. This is one part of a sample in which the highest values are shown more often than they occur.
# Tested on: mPer2Luc MEF
# Test: PER2::LUC luminescence relative to vehicle control (fold of vehicle); higher = higher PER2::LUC reporter signal
# Settings: 10 µM
# Summary of the method: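 Compounds from commercial libraries were added at 10 μM to 384-well plates seeded 48 h earlier with ~3000 mPer2Luc mouse embryonic fibroblasts per well. The cells were kept in DMEM with 10% FBS at 37 °C and 5% CO2. Luminescence was read with ONE-Glo 24 h and 30 h after treatment, then an alamarBlue viability assay was run. Values are PER2::LUC luminescence relative to vehicle control, as fold change.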
Compound,PER2::LUC luminescence (time after treatment 24 h),PER2::LUC luminescence (time after treatment 30 h)
COc1cc2c(cc1F)C(c1ccccc1Cl)=Nc1c(n[nH]c1C)N2,0.461,0.367
C=CCc1ccc(OC)cc1,0.993,0.968
NC(CCCCCP(=O)(O)O)C(=O)O (racemic),1.22,1.09
Cc1o[nH]c(=O)c1CC(N)C(=O)O (racemic),0.875,0.984
NCCc1ccc(O)cc1,1.03 and 0.947,0.942 and 0.934
CCCCCCC(=O)CCCCCC/C=C/C[C@@H](O)[C@H](O)[C@@](N)(CO)C(=O)O,1.26,1.35
Cn1cnc(CCN)c1,0.826,0.66
CCCC(=O)O[C@@H]1[C@@H](C)[C@@]2(O)[C@@H](C=C(CO)C[C@]3(O)C(=O)C(C)=C[C@@H]23)[C@@H]2C(C)(C)[C@]12OC(=O)CCC,1.13,0.899
O=[N+]([O-])c1ccc([As](=O)(O)O)cc1,1.13,0.866
Cc1[nH]c2ccc(O)cc2c1CCN,1.08 and 1.05,0.977 and 1.35
COc1cc(=O)oc(/C=C/C=C/C=C/C(C)=C/[C@@]2(C)O[C@H](C)[C@](C)(O)[C@H]2O)c1C,0.952,0.913
CC(=O)Oc1ccc(/C=C/c2cc(OC(C)=O)cc(OC(C)=O)c2)cc1,1.76,1.65
COC1=CC(=O)O[C@@H](CCc2ccc3c(c2)OCO3)C1,0.859,0.763
CN(C(=O)Cc1ccc(Cl)c(Cl)c1)[C@H](CN1CCCC1)c1cccc(N=C=S)c1,0.676,0.687
CC(=O)Nc1cc([As](=O)(O)O)ccc1O,1.04 and 1.02,1.06 and 0.878
N=C(N)NCCCCCCCCCCNC(=N)N,0.972,0.965
C=C(C)c1cc2cc(C(C)=O)c(O)cc2o1,1.31,1.39
O=C(O)[C@@H]1C[C@H]2C[C@@H](CP(=O)(O)O)CC[C@H]2CN1,1.03,0.966
CC(C)CC(NC(=O)C(Cc1ccccc1)NC(=O)CNC(=O)C(C)NC(=O)C(N)Cc1ccc(O)cc1)C(=O)O (stereo not drawn),1.03,0.904
CC1(C)C(=O)N(c2ccc(C#N)c(C(F)(F)F)c2)C(=S)N1c1ccc(C(N)=O)c(F)c1,1.06,1.11
NNC(N)=O,1.09,0.875
COc1ccc(/C=C/c2cc(O)cc(O)c2)cc1,1.69,1.76
NC(=O)CI,1.59,1.31
OCC1C(O)C(O)C2C(O)CCN12 (stereo not drawn),1.1,1.08
